Laboratory results: ChEMBL document CHEMBL3988442, “University of Dundee, Small-Polar-MMV Screening Library” (2021)
Out of some 48,000 compounds screened, about 13,000 (27%) showed an effect of 50% or more. The list shows a part of the results.

System: Wolbachia pipientis
Experiment: Anti-Wolbachia Cell-Based Screen
Assay type: functional
Set-up: scale not given: in the data most compounds retested in dose-response had high values
Conditions: 5 µM

SMILES	Percent Effect [%]
O=C(NCc1cccs1)[C@H]1CC[C@@H]2[C@@H](CCN2Cc2ccoc2)O1.O=C(O)C(F)(F)F	94.68
COC(=O)[C@@H](NC(=O)c1coc(COc2cccc(F)c2F)n1)C(C)C	-36.4
CS(=O)(=O)NC1CCN(C(=O)NCC2CCCO2)CC1 (stereo not given)	-8.8
COCc1c(C(=O)N2CCCC(N(C)Cc3ccccc3)C2)noc1C (stereo not given)	2.95
NC(=O)CN1CCC(NC(=O)COc2ccc(Cl)c(Cl)c2)CC1	99.17
N#Cc1ccc(S(=O)(=O)Nc2ccc(N3CCOCC3)cn2)cc1	1.293
O=C(c1ccoc1)N1CCn2nc(CN3CCSCC3)cc2C1	-1.758
C[C@H]1C[C@H]2CN(C(=O)C3=CCCCC3)CC[C@H]2O1	-8.819
CCN(CC)S(=O)(=O)c1ccc(CCC(=O)NCc2cc(C)on2)cc1	7.778
Cn1ccnc1CN1CCc2ncnc(N3CCCC3)c2CC1.O=C(O)C(F)(F)F	15.66
CC1(C)COCCN1C(=O)Cc1csc(Cc2ccccn2)n1	-7.387
O=C(c1cnc(C2CC2)nc1)N1CCC(N2CCC(O)CC2)CC1	-12.63
CCc1nc(CN2CCOC(Cn3nc(C)cc3C)C2)no1 (stereo not given)	85.61
O=C(CS(=O)(=O)Cc1nnnn1C1CC1)NCCc1ccccc1	-17.89
COCC(NC(=O)NCc1sc(C)nc1C)c1ccco1 (stereo not given)	-12.64
Cn1c(C(N)=O)ccc1-c1ccccc1	3.483
Cc1nc(CN2CCCC(C)(CO)C2)no1 (stereo not given)	110.1
CCSCCC(=O)NS(=O)(=O)c1ccc2c(c1)OCCO2	5.287
CCCn1ccnc1CN1CCC(Oc2cccc(F)c2)(C(=O)O)CC1	-7.212
Cc1ccc(C)c(OCCN(C)C(=O)C2CCCN2C(N)=O)c1C (stereo not given)	-6.745
c1nc2c(c(NCCCn3cncn3)n1)CCN(CC1CCOC1)CC2 (stereo not given)	11.83
Cc1nccn1C1CCCN(C(=O)c2ccc3c(c2)OCCCO3)C1 (stereo not given)	112.3
CN1CCC2(CC1)CN(C(=O)c1cccc3cccnc13)CCN2C	-18.03
CCNC(=O)N(C)C(c1cccnc1)C(C)C (stereo not given)	-2.757
CCCC(O)CN1CC(C)(C)CN(C(=O)c2ccccc2)CC1=O (stereo not given)	122.4
Cc1c[nH]c(CN(C)C(C(=O)O)c2c(F)cccc2OC(C)C)n1 (stereo not given)	2.457
COc1ccc(CN2C[C@@H]3CC[C@H](C2)N(Cc2snnc2C)C3)cc1	-1.178
COC(=O)CCCn1ccnc1-c1ccccc1	2.023
CC(=O)N1CCC(c2noc(C3CCC(=O)N3)n2)CC1 (stereo not given)	120.5
CC(NC(=O)Cc1cccs1)c1nnc2n1CCC2 (stereo not given)	95.59
